The source of these data is PubChem BioAssay (NCATS).

The target in assay [1] is Luciferin 4-monooxygenase (Photinus pyralis) (UniProt P08659). The assay is described as follows: Primary firefly luciferase (FLuc) qHTS assay for identification of artifact compounds. (AID 1845220). Also: nearly all actives have a fitted effect of over 60% in size. In a few lines:
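D-luciferin and ATP (10 uM each, final) in Tris acetate buffer pH 7.6 were incubated with compounds for 15 min at room temperature. The reaction was started with 10 nM Photinus pyralis luciferase and luminescence read after 5 min. Percent inhibition was fitted to a 4-parameter Hill equation.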
A general note: qHTS replaces the single test concentration by a dilution series.

Assay [2] is described as follows: Primary fluorescence-based thiol-reactive (MSTI) qHTS assay for identification of artifact compounds. (AID 1845221). Also: nearly all actives have a fitted effect of over 65% in size. Also: potency is read from the fitted curve at half-maximal effect. The gist of the method:
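MSTI probe at 4 uM final in 2% DMSO/PBS pH 7.4; compounds, 1 h at room temperature in dark. Fluorescence Ex/Em 525/598 nm, normalised to Acetyl-MSTI and MSTI, fitted to 4-parameter Hill.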

Assay [3] concerns Nanoluciferase (engineered Oplophorus gracilirostris luciferase). The assay is described as follows: Primary Nanoluciferase (NLuc) qHTS assay for identification of artifact compounds. (AID 1845222). Also: series mostly up to about 54 µM. In a few lines:
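Diluted conditioned medium from NLuc-expressing S16 cells treated with compounds for 15 min at room temperature, then Nano-Glo substrate added; luminescence read after 5 min. Percent inhibition versus no-enzyme and DMSO controls fitted to 4-parameter Hill equation.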

A short description of assay [4]: Primary redox qHTS assay for identification of artifact compounds. (AID 1845223). Also: potency is read from the fitted curve at half-maximal effect. In a few lines:
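Amplex Red (25 uM) and HRP (250 mU/mL) in HBSS, with compounds for 15 min, then 250 uM DTT for 30 min, room temperature, dark. Fluorescence 525/598 nm read; normalized to DMSO and 10 uM DA3003; Hill fit.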

Assay [5] can be described thus: Quantitative High-Throughput drug screen in 47 multiple myeloma cell lines against the NCATS MIPE library collection: FR4_PLB cell viability assay (AID 1918924; also: nearly all actives have a fitted effect of over 35% in size; also: potency is read from the fitted curve at half-maximal effect). The gist of the method: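 Inhibition of cell viability is measured here. Each line was plated at 500 cells per well, treated with MIPE 4.0 drugs, kept 48 hours at 37C, then assayed for ATP content by CellTiter-Glo luminescence.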

Assay [6] in a line: Quantitative High-Throughput drug screen in 47 multiple myeloma cell lines against the NCATS MIPE library collection: Delta47_JCRB cell viability assay (AID 1918925; also: nearly all actives have a fitted effect of over 45% in size; also: potency is read from the fitted curve at half-maximal effect). The gist of the method: (§1)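 Relative luminescence from CellTiter-Glo served as the viability signal, referenced to DMSO-treated (100%) and cell-free medium (0%) controls. Treatment lasted 48 hours at 37C with 500 cells per well.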

Assay [7] in a line: Quantitative High-Throughput drug screen in 47 multiple myeloma cell lines against the NCATS MIPE library collection: ARD_JJKsccE7 cell viability assay (AID 1918929; also: potency is read from the fitted curve at half-maximal effect). In a few lines:
as §1

Assay [8] in a line: Quantitative High-Throughput drug screen in 47 multiple myeloma cell lines against the NCATS MIPE library collection: EJM_DSMZ cell viability assay (AID 1918926; also: nearly all actives have a fitted effect of over 30% in size; also: potency is read from the fitted curve at half-maximal effect). In a few lines:
as §1

Assay [9] can be described thus: Quantitative High-Throughput drug screen in 47 multiple myeloma cell lines against the NCATS MIPE library collection: AMO1_DSMZ cell viability assay (AID 1918927; also: nearly all actives have a fitted effect of over 30% in size; also: potency is read from the fitted curve at half-maximal effect). The gist of the method:
as §1

Assay [10] in a line: Quantitative High-Throughput drug screen in 47 multiple myeloma cell lines against the NCATS MIPE library collection: ARP1_JJKsccF8 cell viability assay (AID 1918928; also: nearly all actives have a fitted effect of over 40% in size; also: potency is read from the fitted curve at half-maximal effect). The gist of the method:
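Luminescence from CellTiter-Glo, taken after 5 min at room temperature, reports cellular ATP as viability. Cells (500 per well) had been treated 48 h at 37 °C with MIPE 4.0 compounds, scaled between DMSO and medium-only controls.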

Inconclusive results are not listed. Calls of active or inactive are those of the source. Calls follow the shape of the dose curve; as a rule, active = well fitted curve in the direction sought with a large enough effect; inconclusive = small, poorly fitted or top-dose-only effect, or another doubt; inactive = no such curve, though single readings can be large; an effect the other way counts as inactive or inconclusive.

With `OCCNC1CCCc2c1[nH]c1ccc(-c3ccccc3)cc21` (configuration not stated), the Potency result in assay [1], in assay [2] and in assay [4] was “inactive” throughout. For the same compound, in [3], the compound was called inactive. In addition, the Potency is 18.7 µM (active) in [5], 10.5 µM (active) in assay [6] and 26.4 µM (active) in assay [7].

Take `C[N+]1(C)[C@@H]2C[C@@H](OC(=O)C(O)(c3cccs3)c3cccs3)C[C@H]1[C@@H]1O[C@@H]12`: the Potency result in assay [1], in assay [2], in assay [4], in assay [5], in [8] and in assay [7] was “inactive” each time. Further, the call in assay [3] was inactive.

Consider `Oc1cc(-c2nc(-c3ccccc3)[nH]c2-c2ccncc2)ccc1Cl`, for which the Potency result in assay [1], in assay [2] and in [4] was “inactive” in each case. Moreover, the result in assay [3] was inactive. Besides, the Potency in [6] was 4.69 µM (active); in assay [8], 18.7 µM (active); in assay [9], 5.26 µM (active); in assay [10] it was 14.8 µM (active); in assay [7], 5.9 µM (active).

Take `CN(C)CC(=O)N1CCC(c2ccc(NC(=O)c3ncc(C#N)[nH]3)c(C3=CCCCC3)c2)CC1`: the Potency result in assay [1], in assay [2], in assay [4], in [5] and in [10] was “inactive” throughout. The call in assay [3] was inactive. The Potency in assay [6] was 18.7 µM (active); in assay [8], 18.7 µM (active); in assay [7], 3.32 µM (active).

For the compound `CC(C)n1cnc2c(NCCc3ccc(O)cc3)nc(-c3csc4ccccc34)nc21`, the Potency result in [1], in assay [2] and in assay [4] was “inactive” each time. For the same compound, the result in [3] was inactive. Further, the Potency in [5] was 20.9 µM (active); in assay [8], 5.9 µM (active); in [10] it was 14.8 µM (active).

For `Cc1ncc(-c2ccnc(Nc3ccc(S(C)(=O)=O)cc3)n2)n1C(C)C`, the Potency result in [1], in assay [2] and in assay [4] was “inactive” each time. Besides, the call in [3] was inactive. Also, the Potency in [5] was 2.64 µM (active); in assay [6], 2.35 µM (active); in [9], 2.09 µM (active); in assay [10] it was 2.96 µM (active); in assay [7], 2.96 µM (active).

As to `C[C@H]1[C@@H](OC(=O)CCC(=O)O)O[C@@H]2O[C@@]3(C)CC[C@@H]4[C@H](C)CC[C@@H]1[C@@]24OO3`, the Potency entry in [1], in assay [2] and in assay [4] was “inactive” each time. In assay [3], the call was inactive. For the same compound, the Potency in assay [5] is 11.8 µM (active); in assay [6], 5.26 µM (active); in assay [8], 14.8 µM (active); in [10] it was 2.35 µM (active); in [7], 1.48 µM (active).

With `O=C(Nc1ccc(Oc2ccnc3[nH]ccc23)c(F)c1)c1cccn(-c2ccc(F)cc2)c1=O`, the Potency result in [1], in assay [2], in assay [4], in assay [9] and in [10] was “inactive” each time. Further, the call in assay [3] was inactive.

Regarding `COc1ccc(S(=O)(=O)Nc2cccnc2Nc2ccc(O)cc2)cc1`, the Potency result in assay [1] and in assay [4] was “inactive” each time. Besides, the Potency is 4.23 µM (active) in assay [2]; 0.0264 µM (active) in [5]; 0.0264 µM (active) in [6]; 0.296 µM (active) in assay [8]; 0.059 µM (active) in assay [10]. In addition, the compound was called inactive in assay [3].

For `CC(C)(N)c1ccc(-c2nc3ccccc3nc2-c2ccccc2)cc1`, the Potency entry in assay [1], in [2] and in [4] was “inactive” each time. The result in assay [3] was inactive. Moreover, the Potency was 5.9 µM (active) in [6], 23.5 µM (active) in assay [8], 14.8 µM (active) in assay [9] and 14.8 µM (active) in [7].

For the compound `CCc1ccc(C(=O)Nc2cc(CN3CCN(C)CC3)cc(C(F)(F)F)c2)cc1C#Cc1cnc2ccnn2c1`, the Potency result in assay [1] and in assay [2] was “inactive” each time. Also, the compound was classed as inactive in assay [3]. For the same compound, the Potency in assay [5] is 11.8 µM (active); in assay [6], 13.2 µM (active); in assay [8], 16.6 µM (active); in assay [9], 4.69 µM (active); in [10], 5.9 µM (active); in [7], 8.33 µM (active).

As to `CC(C)C[C@H](NC(=O)[C@@H](NC(=O)c1cccc(-c2ccccc2)n1)[C@@H](C)O)B(O)O`, the Potency entry in assay [1] and in [2] was “inactive” throughout. Further, the outcome in assay [3] was inactive. The Potency in [5] was 0.0209 µM (active); in assay [6], 0.0166 µM (active); in assay [8] it was 0.0469 µM (active); in [10], 0.0166 µM (active).

`CCCCOc1ccc(C(=O)Nc2ccc(F)cc2F)cc1`: the Potency result in assay [1], in assay [2], in [4], in [6], in assay [8] and in assay [10] was “inactive” in each case. The Potency result in assay [7] was “inactive”. In addition, the compound was called inactive in assay [3].

As for `CC(C)c1cc(C(C)C)c(CC(=O)NS(=O)(=O)Oc2c(C(C)C)cccc2C(C)C)c(C(C)C)c1`, the Potency result in assay [1], in assay [2] and in [6] was “inactive” in each case. Further, the result in assay [3] was inactive. Besides, in assay [9], the Potency was 4.69 µM (active).

In the case of `Cc1cncc2cccc(S(=O)(=O)N3CCCN(C(=O)CN)C[C@@H]3C)c12`, the Potency entry in assay [1], in [2] and in assay [4] was “inactive” throughout. The result in assay [3] was inactive. The Potency in assay [6] is 23.5 µM (active); in [8] it was 23.5 µM (active); in assay [9], 10.5 µM (active); in assay [7], 16.6 µM (active).

As for `Cc1coc2c1C(=O)C(=O)c1c-2ccc2c(C)cccc12`, the Potency result in [1], in assay [9] and in assay [7] was “inactive” each time. For the same compound, the Potency in assay [2] is 3.36 µM (active); in assay [4] it was 1.06 µM (active); in assay [5] it was 20.9 µM (active); in assay [8] it was 16.6 µM (active). In [3], the outcome was inactive.

As to `CC(O)(C#Cc1ccc2c(c1)N(c1nc(N)ncc1Cl)CC2)c1nccs1` (configuration not stated), the Potency entry in [1] and in assay [2] was “inactive” in each case. Further, the outcome in assay [3] was inactive. For the same compound, the Potency in assay [6] was 2.09 µM (active); in assay [8], 11.8 µM (active); in assay [9] it was 13.2 µM (active); in assay [7], 18.7 µM (active).

As to `N[C@H]1CN(c2c(F)cc3c(=O)c(C(=O)O)cn(C4C[C@@H]4F)c3c2Cl)CC12CC2` (some centres not stated), the Potency entry in [1], in [2], in assay [4], in assay [5], in [6] and in [8] was “inactive” in each case. The Potency result in assay [9], in [10] and in assay [7] was “inactive” in each case. Also, the outcome in assay [3] was inactive.

For the compound `c1cncc(CN2CCC(n3ncc4c(N5CCOCC5)nc(-c5ccc6[nH]ccc6c5)nc43)CC2)c1`, the Potency entry in assay [1], in assay [2] and in [4] was “inactive” in each case. In addition, in [3], the outcome was inactive. The values for the Potency in [5], in [8] and in [10] were 4.69 µM (active), 5.9 µM (active) and 3.32 µM (active), respectively.

With `CCc1nc(-c2cccc(C)c2)c(-c2ccnc(NC(=O)c3ccccc3)c2)s1`, the Potency entry in [1], in assay [2] and in [4] was “inactive” in each case. In addition, the compound was classed as inactive in [3]. Besides, the Potency is 18.7 µM (active) in assay [5]; 16.6 µM (active) in assay [8]; 18.7 µM (active) in assay [9]; 11.8 µM (active) in assay [10]; 20.9 µM (active) in assay [7].
